We go through eight molecules from PubChem BioAssay (Tox21).

Several values for one entry are separate records, joined by “and”; a condition that tells them apart may be missing. Equal values may be shown once. Inconclusive results are not listed. Activity calls are given as the source filed them. Unless noted, calls come from the whole dose curve; as a rule, active = well fitted curve in the direction sought with a large enough effect in the repeat runs; inconclusive = weak or mixed curves; inactive = no such curve, though single readings can be large; an effect the other way counts as inactive or inconclusive.

Assay [1] can be described thus: qHTS RealTime-Glo MT Cell Viability Assay in HEK293 cells - 0 hour (AID 1224880). Note: top concentration of the series differs between compounds; nearly all actives have a fitted effect of over 45% in size. An outline of the steps:
(§1)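 Tox21 screen in HEK293 using RealTime-Glo MT chemistry, with cells and reagent co-dispensed. Luminescence proportional to viable cell number was captured at intervals during 40 h compound exposure at 37 C.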

Assay [2] is described as follows: A CellTox Green Cytotoxicity Assay to monitor cytotoxicity in HEK293 cells - 32 hour (AID 1224881). Note: nearly all actives have a fitted effect of over 40% in size. An outline of the steps: (§2)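 Seeding of HEK293 cells together with cytotoxicity dye preceded a 5 h incubation at 37 C/5% CO2. Test compounds in DMSO were then added and fluorescence monitored across 40 h.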
A short description of assay [3]: A CellTox Green Cytotoxicity Assay to monitor cytotoxicity in HepG2 cells - 0 hour (AID 1224882). Note: nearly all actives have a fitted effect of over 35% in size. In a few lines:
(§3)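 Nonlytic assay: viable cells exclude the dye, so fluorescence scales with cell death. HepG2 at 600 cells/well, compounds added after 5 h, signal read across 40 h.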

Assay [4] is described as follows: A CellTox Green Cytotoxicity Assay to monitor cytotoxicity in HepG2 cells - 32 hour (AID 1224883). Note: nearly all actives have a fitted effect of over 50% in size. Note: potency is the fitted concentration of half-maximal effect. An outline of the steps:
as §3

The nature of assay [5]: A CellTox Green Cytotoxicity Assay to monitor cytotoxicity in HEK293 cells - 8 hour (AID 1224884). Note: nearly all actives have a fitted effect of over 35% in size. In a few lines:
as §2

Assay [6] can be described thus: qHTS RealTime-Glo MT Cell Viability Assay in HepG2 cells - 16 hour (AID 1224885). Note: nearly all actives have a fitted effect of over 50% in size. In a few lines: (§4)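 Compound treatment began 5 h after plating HepG2 cells (600/well) with NanoLuc luciferase and prosubstrate. Plates stayed at 37 C for 40 h; luminescence was captured at six time points, 0 h through 40 h.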
Assay [7] in a line: qHTS RealTime-Glo MT Cell Viability Assay in HEK293 cells - 24 hour (AID 1224886). Note: top concentration of the series differs between compounds; nearly all actives have a fitted effect of over 50% in size. In a few lines: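 Quantitative high-throughput screen of the Tox21 10K library in HEK293: cells and RealTime-Glo reagents plated together, compound added at 5 h, luminescence monitored through 40 h at 37 C.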
Assay [8] can be described thus: qHTS RealTime-Glo MT Cell Viability Assay in HEK293 cells - 8 hour (AID 1224887). Note: top concentration of the series differs between compounds; nearly all actives have a fitted effect of over 50% in size. In a few lines: as §1
A short description of assay [9]: A CellTox Green Cytotoxicity Assay to monitor cytotoxicity in HEK293 cells - 16 hour (AID 1224888). Note: nearly all actives have a fitted effect of over 35% in size. In a few lines:
as §2

Assay [10] can be described thus: qHTS RealTime-Glo MT Cell Viability Assay in HepG2 cells - 0 hour (AID 1224889). Note: nearly all actives have a fitted effect of over 50% in size. An outline of the steps: as §4
A short description of assay [11]: A CellTox Green Cytotoxicity Assay to monitor cytotoxicity in HepG2 cells - 8 hour (AID 1224890). Note: nearly all actives have a fitted effect of over 45% in size. In a few lines:
as §3

Assay [12] can be described thus: qHTS assay to identify small molecule antagonists of the estrogen receptor alpha (ER-alpha) signaling pathway using the BG1 cell line in the presence of 0.1 nM 17-beta-estradiol - cell viability counter screen (AID 1259241). Note: nearly all actives have a fitted effect of over 40% in size. An outline of the steps: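 CellTiter-Fluor read (30 min, 37C) on ER-alpha/ERE-luc VM7Luc4E2 cells; 22 hr compound treatment; agonist 0.1 nM E2 final; same-well multiplex.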

Assay [13] in a line: qHTS assay to identify small molecule antagonists of the androgen receptor (AR) signaling pathway using the MDA cell line in the presence of 0.5 nM R1881 - cell viability counter screen (AID 1259242). Note: nearly all actives have a fitted effect of over 45% in size. In a few lines:
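R1881 at 0.5 nM final stimulated MDA-kb2 cells during 16 hr compound treatment at 37C. Cytotoxicity read: CellTiter-Fluor fluorescence after 30 min.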

Assay [14] concerns the target Androgen receptor (Homo sapiens) (UniProt P10275). The assay is described as follows: qHTS assay to identify small molecule antagonists of the androgen receptor (AR) signaling pathway using the MDA cell line in the presence of 0.5 nM R1881 (AID 1259243). Note: nearly all actives have a fitted effect of over 50% in size. Note: potency is the fitted concentration of half-maximal effect. In a few lines: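 We exposed MDA-kb2 cells to compounds under 0.5 nM R1881 stimulation for 16 hr at 37C and quantified MMTV-driven luciferase by luminescence.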

Assay [15] is described as follows: qHTS assay to identify small molecule phospholipidosis (PLD) inducers (AID 1259344; active = well fitted curve in the direction sought with a large enough effect; an effect the other way counts as inactive or inconclusive). An outline of the steps: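 Quantitative HTS in HepG2: compound plus LipidTOX Red dye for 24 h, paraformaldehyde fixation with Hoechst 33342, widefield high-content imaging; amiodarone as positive and DMSO as negative control.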
A short description of assay [16]: qHTS assay to identify small molecule HDAC inhibitors (AID 1259364). Note: potency is the fitted concentration of half-maximal effect.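 Note: wild-type HCT-116 cells with endogenous class I/II HDAC activity; nearly all actives have a fitted effect of over 45% in size.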 An outline of the steps: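 Relative class I and II HDAC activity is taken from the luminogenic signal in HCT-116 cells, with compound exposure 2 hr and reagent development 30 min at room temperature.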
A short description of assay [17]: qHTS assay to identify small molecule HDAC inhibitors - cell viability counter screen (AID 1259365). In a few lines: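 To flag cytotoxic hits, 1,500 wild-type HCT-116 cells per well, plated the day before, receive test compounds for 2hr at 37 C before CellTiter-Glo reagent and a luminescence read.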
Assay [18] in a line: qHTS assay to identify small molecule agonists of the sonic hedgehog signaling (Shh) pathway - cell viability counter screen (AID 1259366). Note: nearly all actives have a fitted effect of over 50% in size. An outline of the steps: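 Fluorescence from CellTiter-Fluor reports live cells in this counter screen. NIH/3T3-derived Gli1-Luc reporter cells receive test compounds for 24hr at 37C; reagent goes in at 23hr.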
Assay [19] in a line: qHTS assay to identify small molecule antagonists of the sonic hedgehog signaling (Shh) pathway - cell viability counter screen (AID 1259367). Note: nearly all actives have a fitted effect of over 55% in size. An outline of the steps: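 Seed 3T3 Gli1-Luc cells at 2,000 per well; incubate 4 hr; add compound in DMSO, then conditioned medium; incubate at 37C with 5% CO2; add CellTiter-Fluor after 23 hr; read fluorescence 1 hr later.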
Assay [20] deals with Estrogen receptor (Homo sapiens) (UniProt P03372). The assay is described as follows: qHTS assay to identify small molecule antagonists of the estrogen receptor alpha (ER-alpha) signaling pathway using the BG1 cell line in the presence of 0.1 nM 17-beta-estradiol (AID 1259244). Note: nearly all actives have a fitted effect of over 50% in size. In a few lines:
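VM7Luc4E2; 4xERE-luciferase; 0.1 nM E2 final; 22 h co-incubation, 37C; ONE-Glo luminescence after 30 min at room temperature.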

Estrogen receptor (Homo sapiens), sequence (P03372 whole entry, looked up): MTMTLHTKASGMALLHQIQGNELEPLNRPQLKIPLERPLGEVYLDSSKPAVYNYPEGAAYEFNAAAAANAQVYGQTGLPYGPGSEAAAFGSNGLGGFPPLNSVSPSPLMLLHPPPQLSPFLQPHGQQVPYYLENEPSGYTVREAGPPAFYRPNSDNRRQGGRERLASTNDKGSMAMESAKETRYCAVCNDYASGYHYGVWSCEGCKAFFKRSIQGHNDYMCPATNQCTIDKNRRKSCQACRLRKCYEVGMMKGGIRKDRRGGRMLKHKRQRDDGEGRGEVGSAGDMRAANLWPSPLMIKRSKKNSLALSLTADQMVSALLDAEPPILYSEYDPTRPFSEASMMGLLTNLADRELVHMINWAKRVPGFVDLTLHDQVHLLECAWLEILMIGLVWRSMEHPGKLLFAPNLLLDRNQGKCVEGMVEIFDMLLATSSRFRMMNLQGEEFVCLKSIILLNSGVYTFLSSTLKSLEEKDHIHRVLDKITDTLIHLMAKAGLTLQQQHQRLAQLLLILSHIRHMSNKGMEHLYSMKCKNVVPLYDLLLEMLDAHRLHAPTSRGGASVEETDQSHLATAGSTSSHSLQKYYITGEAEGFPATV
Androgen receptor (Homo sapiens), sequence (P10275 whole entry, looked up): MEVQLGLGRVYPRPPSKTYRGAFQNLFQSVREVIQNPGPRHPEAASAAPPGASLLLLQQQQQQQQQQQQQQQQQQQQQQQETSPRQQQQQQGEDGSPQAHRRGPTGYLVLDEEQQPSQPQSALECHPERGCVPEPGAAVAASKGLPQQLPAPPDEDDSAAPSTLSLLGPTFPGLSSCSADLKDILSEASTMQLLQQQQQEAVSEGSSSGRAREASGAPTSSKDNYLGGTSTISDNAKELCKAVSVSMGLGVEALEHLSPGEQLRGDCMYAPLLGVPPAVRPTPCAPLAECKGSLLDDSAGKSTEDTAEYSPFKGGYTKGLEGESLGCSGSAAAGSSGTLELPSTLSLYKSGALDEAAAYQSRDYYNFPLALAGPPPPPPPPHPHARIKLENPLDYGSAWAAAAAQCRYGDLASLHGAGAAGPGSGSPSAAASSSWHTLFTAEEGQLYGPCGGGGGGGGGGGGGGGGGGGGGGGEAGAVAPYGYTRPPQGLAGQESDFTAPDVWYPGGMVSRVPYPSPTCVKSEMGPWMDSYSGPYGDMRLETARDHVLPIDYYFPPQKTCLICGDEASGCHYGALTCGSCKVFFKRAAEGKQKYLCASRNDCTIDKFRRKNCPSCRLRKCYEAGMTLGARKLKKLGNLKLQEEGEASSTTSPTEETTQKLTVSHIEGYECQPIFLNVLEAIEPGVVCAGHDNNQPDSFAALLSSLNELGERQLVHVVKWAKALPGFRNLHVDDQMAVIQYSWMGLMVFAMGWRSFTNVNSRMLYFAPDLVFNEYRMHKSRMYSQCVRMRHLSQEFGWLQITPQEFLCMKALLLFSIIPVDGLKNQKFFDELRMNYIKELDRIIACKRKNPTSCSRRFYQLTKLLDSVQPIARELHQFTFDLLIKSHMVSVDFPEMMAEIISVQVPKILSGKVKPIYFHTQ

As to `COC(C)(C)CCCC(C)C/C=C/C(C)=C/C(=O)OC(C)C` (configuration not stated), the call in assay [1], in [6], in assay [7], in assay [8], in assay [10] and in assay [12] was inactive. Further, the outcome in assay [13] and in assay [17] was inactive. Besides, the Potency entry in [2], in [3], in assay [4], in [5], in assay [9] and in assay [11] was “inactive” throughout. For the same molecule, the Potency result in assay [14], in assay [15], in assay [16], in [18] and in assay [19] was “inactive” each time.

With `CNC(=O)O/N=C(\SC)C(=O)N(C)C`, the call in [1], in assay [6], in [7], in assay [8], in [10] and in assay [12] was inactive. Also, the outcome in [13] was inactive. The Potency result in [2], in assay [3], in assay [4], in assay [5], in assay [9] and in [11] was “inactive” in each case. In addition, the Potency result in assay [14], in assay [20], in [16], in assay [18] and in assay [19] was “inactive” each time.

Turning to `COC(=O)Nc1cccc(OC(=O)Nc2cccc(C)c2)c1`, the molecule was called inactive in assay [1], in [6], in [7], in assay [8], in assay [10] and in assay [12]. Further, the outcome in assay [13] was inactive. For the same molecule, the Potency result in assay [2], in assay [3], in assay [5], in [9], in assay [11] and in assay [18] was “inactive” throughout. Besides, the Potency result in assay [19] is “inactive”. Moreover, the Potency in [4] was 49 µM (active); in [16], 27.3 µM (active) and 30.6 µM (active).

For `CNC(=O)O/N=C/C(C)(C)S(C)(=O)=O`, the call in [1], in [6], in [7], in [8], in assay [10] and in [12] was inactive. The outcome in assay [13] and in [17] was inactive. The Potency entry in [2], in assay [3], in assay [4], in assay [5], in [11] and in assay [14] was “inactive” each time. In addition, the Potency entry in [20], in assay [16], in assay [18] and in [19] was “inactive” throughout.

For `O=C(O)c1cc(Oc2ccc(C(F)(F)F)cc2Cl)ccc1[N+](=O)[O-]`, the molecule was called inactive in [1], in assay [6], in assay [7], in assay [8], in assay [10] and in [12]. For the same molecule, the result in assay [13] and in assay [17] was inactive. The Potency entry in [2], in assay [3], in [4], in [5], in assay [9] and in assay [11] was “inactive” throughout. The Potency entry in assay [15], in assay [16], in [18] and in assay [19] was “inactive” throughout.

In the case of `OCc1ccco1`, the molecule was classed as inactive in assay [1], in assay [6], in assay [7], in [8], in assay [10] and in [12]. For the same molecule, in assay [13], the outcome was inactive. Besides, the Potency result in assay [2], in assay [3], in [4], in assay [5], in assay [9] and in assay [11] was “inactive” each time. Besides, the Potency result in [20], in [16], in assay [18] and in assay [19] was “inactive” each time.

With `CC12CC1(C)C(=O)N(c1cc(Cl)cc(Cl)c1)C2=O` (configuration not stated), the call in assay [1], in assay [6], in assay [7], in [8], in [10] and in assay [12] was inactive. Besides, the outcome in assay [13] and in assay [17] was inactive. In addition, the Potency entry in [2], in assay [3], in assay [4], in assay [5], in [11] and in assay [16] was “inactive” in each case. For the same molecule, the Potency result in assay [18] and in assay [19] was “inactive” each time. The Potency in assay [14] was 1.21 µM (active) and 1.37 µM (active).

As to `Oc1c(Br)cc(Br)cc1Br`, the molecule was classed as inactive in assay [1], in assay [6], in assay [7], in assay [8], in [10] and in assay [12]. The outcome in assay [13] and in assay [17] was inactive. In addition, the Potency entry in [2], in [3], in assay [4], in assay [5], in [9] and in [11] was “inactive” each time. Moreover, the Potency entry in assay [20], in assay [15], in assay [16], in [18] and in [19] was “inactive” throughout.
